Source: PubChem BioAssay (National Center for Advancing Translational Sciences (NCATS))
HT1080-NT tox = qHTS for induction of synthetic lethality in tumor cells producing 2HG: qHTS for the HT-1080-NT fibrosarcoma cell line. HT-1080-NT fibrosarcoma viability, CellTiter-Glo ATP luminescence, 48 h. Potency, µM (series often up to 46.1 µM), for inactives: at the highest dose activity, negative = less viability, hits mostly cytotoxic. hit rate 1.6% among 360,000. AID 686970, 2013;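 also: NT is the 2HG producing partner of a matched IDH1 knockdown line; potency is read from the fitted curve at half-maximal effect; 0% = DMSO-treated cells and -100% = media-only wells without cells; nearly all actives have a fitted effect of over 55% in size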
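750 cells/well, RPMI + 5% FBS; 2 h settle, compound pin-transfer, 48 h at 37 degrees C. CellTiter-Glo 10 min RT, luminescence. Normalized to DMSO and media-only wells.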
ELG1 DNA repair = qHTS screen for small molecules that inhibit ELG1-dependent DNA repair in human embryonic kidney (HEK293T) cells expressing luciferase-tagged ELG1 | HEK293T ELG1-luciferase reporter, luminescence, 16 h; DNA damage induced by 5-fluorouridine | Potency, µM (top dose mostly 46.1 µM), for inactives: top-dose activity change, negative = inhibition, most hits filed as inhibitors | hit rate 2.3% among 330,000; also: potency is read from the fitted curve at half-maximal effect; nearly all actives have a fitted effect of over 55% in size
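5-Fluorouridine DNA damage + compound/DMSO, 2,000 cells/well, 16 h, 37 °C/5% CO2. ONE-Glo, 30 min RT, luminescence. Readout = decrease in reporter signal.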
IL-1B inflam inh = qHTS for Inhibitors of Inflammasome Signaling: IL-1-beta AlphaLISA Primary Screen | THP-1 LPS/ATP IL-1B secretion, AlphaLISA, 16 h; hits give low values | activity change, % at 57.5 µM | hit rate 4.7% among 360,000; in the data active = activity change below about -50%; inconclusive = mostly about -30% to -49%
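THP-1 cells pretreated 1 hr with compounds (up to 57.5 uM final), then stimulated with LPS (250 ng/mL final) plus ATP (1.25 mM final); secreted IL-1B measured by AlphaLISA after 16 hr, decreased signal indicating inhibition.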
HT1080 IDH1KD tx = qHTS for induction of synthetic lethality in tumor cells producing 2HG: qHTS for the HT-1080-IDH1KD cell line. HT-1080 IDH1 knockdown viability, ATP luminescence, 48 h. Potency, µM (titrated, usually from 46.1 µM), for inactives: top-dose activity, negative = toxicity, actives largely listed as cytotoxic. hit rate 2% among 360,000. AID 686971, 2013;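 also: potency is read from the fitted curve at half-maximal effect; 0% = DMSO wells and -100% = cell-free medium wells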
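Cytotoxicity counter-line: IDH1KD HT-1080, 48 h, CellTiter-Glo. Curves classed by r2, magnitude and activity.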
DT40 TDP1 CPT = qHTS for Inhibitors of human tyrosyl-DNA phosphodiesterase 1 (TDP1): qHTS in cells in presence of CPT | chicken DT40 Tdp1-/-;hTDP1 cells + 20 nM CPT, ATP luminescence, 48 h | Potency, µM (titrated, usually from 46.2 µM), for inactives: top-dose activity change, negative = growth inhibition, usual class: inhibitors | hit rate 12% among 420,000 | AID 686979, 2013; also: potency is read from the fitted curve at half-maximal effect; nearly all actives have a fitted effect of over 55% in size
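Cell growth measured by CellTiter-Glo luminescence after a minimum 48 h, 37 C compound exposure with 20 nM CPT in Tdp1-knockout DT40 cells stably expressing hTDP1, seeded 400/well; qHTS titration format.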
DT40 TDP1 no CPT = qHTS for Inhibitors of human tyrosyl-DNA phosphodiesterase 1 (TDP1): qHTS in cells in absence of CPT. DT40 Tdp1-/- hTDP1 cells, no CPT, ATP luminescence, 48 h. Potency, µM (doses to about 46.2 µM), without a hit: top-dose activity change, negative = growth inhibition, most hits filed as inhibitors. hit rate 15% among 420,000; also: potency is read from the fitted curve at half-maximal effect; nearly all actives have a fitted effect of over 55% in size
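Luminescent ATP content (CellTiter-Glo) served as the growth readout. Knockout chicken DT40 cells expressing human TDP1 were exposed to compounds without camptothecin for a minimum 48 hr at 37 °C.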
Active calls of the source: *. Compounds with a hit are over-represented: about 19% of the library has one in this group of screens. Unless noted, calls follow the shape of the dose curve; as a rule, active = well fitted curve in the direction sought with a large enough effect; inconclusive = small, poorly fitted or top-dose-only effect, or another doubt; inactive = no such curve, though single readings can be large; an effect the other way counts as inactive or inconclusive. Unless noted, % is scaled to controls: 0 for no effect and ±100 for the full control effect.

For CC1(Cc2ccccc2Cl)C(=O)Nc2ccc(OC(F)(F)F)cc21 (stereo not given) the results were HT1080-NT tox inconclusive, IL-1B inflam inh -9.7, HT1080 IDH1KD tx 29.1µM*, DT40 TDP1 CPT 23.1µM* and DT40 TDP1 no CPT inconclusive.
Screening CC(=O)Nc1ccc(NC(=O)CCC(=O)Oc2ccc(C)cc2)cc1 returned HT1080-NT tox 11.0%, ELG1 DNA repair -0.8%, IL-1B inflam inh 9.7, HT1080 IDH1KD tx -2.4%, DT40 TDP1 CPT 8.3% and DT40 TDP1 no CPT -14.8%.
Screening O=C(Nc1ccc(F)c(Cl)c1)C1CCN(S(=O)(=O)c2ccc3c(c2)CCCN3C(=O)C2CCC2)CC1 returned DT40 TDP1 CPT 9.2µM* and DT40 TDP1 no CPT 11.6µM*.
`CSc1ccc(OC2(C)CCN(Cc3ccc(-c4ccccn4)cc3)C2)cc1` (stereo not given) gave HT1080-NT tox -24.2%, IL-1B inflam inh 12.9, HT1080 IDH1KD tx -21.3%, DT40 TDP1 CPT inconclusive and DT40 TDP1 no CPT inconclusive.
Screening O=C1CN(C(=O)CNCc2ccccc2Cl)c2ccccc2N1 returned HT1080-NT tox 2.3%, ELG1 DNA repair 5.4%, IL-1B inflam inh -8.0, HT1080 IDH1KD tx 20.4%, DT40 TDP1 CPT -6.6% and DT40 TDP1 no CPT -6.0%.
Screening Cn1c(=O)oc2cc(S(=O)(=O)N3CCCC(C(=O)NCCc4ccccc4)C3)ccc21 (stereo not given) returned DT40 TDP1 CPT -14.4% and DT40 TDP1 no CPT -25.6%.
For O=C(O)c1c[nH]c2nccnc12 the results were HT1080-NT tox -0.8%, IL-1B inflam inh inconclusive, HT1080 IDH1KD tx -2.1%, DT40 TDP1 CPT 2.5% and DT40 TDP1 no CPT 2.6%.
CCn1cc(C(=O)NCc2ccccc2OC)c(=O)c2cc(S(=O)(=O)N3CCCCC3)ccc21 was read as DT40 TDP1 CPT 18.4µM* and DT40 TDP1 no CPT inconclusive.
O=C1CCc2cc(S(=O)(=O)NCc3ccccc3Cl)cc3c2N1CC3 was read as HT1080-NT tox 4.7%, ELG1 DNA repair 0.0%, IL-1B inflam inh -7.7, HT1080 IDH1KD tx 6.9%, DT40 TDP1 CPT inconclusive and DT40 TDP1 no CPT -0.7%.
`CC(NS(=O)(=O)c1ccc2c(c1)C(C)(C)C(=O)N2C)c1ccccc1` (stereo not given) gave HT1080-NT tox 1.4%, ELG1 DNA repair 9.8%, IL-1B inflam inh 10.2, HT1080 IDH1KD tx 7.9%, DT40 TDP1 CPT -7.9% and DT40 TDP1 no CPT -22.6%.
Screening O=C(NCCc1ccc(Cl)cc1)c1nc(-c2cccc(F)c2)n2c1CCCCC2 returned DT40 TDP1 CPT 18.4µM* and DT40 TDP1 no CPT 9.2µM*.
For COC(=O)c1ccc(C2NC(=O)c3c(sc(C)c3C)N2)cc1 (stereo not given) the results were HT1080-NT tox -2.5%, ELG1 DNA repair 1.3%, IL-1B inflam inh -5.0, HT1080 IDH1KD tx 2.6%, DT40 TDP1 CPT -2.2% and DT40 TDP1 no CPT -13.4%.
`C=CCn1c(SCC(=O)NCCOC)nnc1-c1cc2c(s1)CCC(CC)C2` (stereo not given) gave HT1080-NT tox -0.6%, ELG1 DNA repair inconclusive, IL-1B inflam inh -18.7, HT1080 IDH1KD tx 1.3%, DT40 TDP1 CPT inconclusive and DT40 TDP1 no CPT 18.4µM*.
Screening CCOC(=O)C1CCN(S(=O)(=O)c2cc(Br)cc3c2N(C(=O)C2CC2)CC3)CC1 returned HT1080-NT tox -4.2%, ELG1 DNA repair inconclusive, IL-1B inflam inh 18.9, HT1080 IDH1KD tx -0.1%, DT40 TDP1 CPT inconclusive and DT40 TDP1 no CPT -12.2%.
`COc1ccc(S(=O)(=O)N2CCC(C(=O)NC3CCCCC3)CC2)cc1OC` gave HT1080-NT tox -5.4%, ELG1 DNA repair -3.9%, IL-1B inflam inh 1.3, HT1080 IDH1KD tx -3.1%, DT40 TDP1 CPT -20.6% and DT40 TDP1 no CPT -13.6%.
CCCCCc1cc(=O)oc2c(C(CCN(CC)CC)c3cc(OC)c(OC)c(OC)c3)c(OC)cc(OC)c12 (stereo not given) was read as HT1080-NT tox inconclusive, ELG1 DNA repair -4.0%, IL-1B inflam inh inconclusive, HT1080 IDH1KD tx 18.4µM*, DT40 TDP1 CPT inconclusive and DT40 TDP1 no CPT 18.4µM*.
`Cn1cc(S(=O)(=O)N2CCCC2)cc1C(=O)Nc1cccc(C(F)(F)F)c1` gave HT1080-NT tox -8.5%, ELG1 DNA repair 1.0%, IL-1B inflam inh 21.1, HT1080 IDH1KD tx -11.8%, DT40 TDP1 CPT -2.2% and DT40 TDP1 no CPT inconclusive.
Screening Cc1[nH]c2ccccc2c1C(c1ccncc1)N1CCC(C)CC1 (stereo not given) returned HT1080-NT tox -18.8%, ELG1 DNA repair 2.1%, IL-1B inflam inh -0.5, HT1080 IDH1KD tx -13.6%, DT40 TDP1 CPT inconclusive and DT40 TDP1 no CPT 18.4µM*.
For CCOC(=O)c1ccc(NC(=O)Cn2cccc2)cc1 the results were HT1080-NT tox 1.2%, ELG1 DNA repair inconclusive, IL-1B inflam inh 12.5, HT1080 IDH1KD tx 2.3%, DT40 TDP1 CPT 14.6µM* and DT40 TDP1 no CPT 16.4µM*.
CCS(=O)(=O)Nc1cccc(C(=O)CC2(O)C(=O)Nc3ccccc32)c1 (stereo not given) was read as HT1080-NT tox -0.2%, ELG1 DNA repair -0.5%, IL-1B inflam inh -14.0, HT1080 IDH1KD tx -5.4%, DT40 TDP1 CPT -10.3% and DT40 TDP1 no CPT -25.9%.
For c1ccc(CN2CCC(Nc3ncnc4sccc34)CC2)cc1 the results were HT1080-NT tox 3.2%, ELG1 DNA repair 6.51µM*, IL-1B inflam inh 0.0, HT1080 IDH1KD tx inconclusive, DT40 TDP1 CPT 10.5% and DT40 TDP1 no CPT 2.0%.
For COc1ccc(-c2nc(CCNC(=O)Cc3ccc(F)cc3)cs2)cc1 the results were DT40 TDP1 CPT 14.6µM* and DT40 TDP1 no CPT 18.4µM*.
`COc1ccccc1C1CCN(C(=O)c2cccs2)CC1` gave HT1080-NT tox -0.4%, ELG1 DNA repair -0.2%, IL-1B inflam inh -53.5*, HT1080 IDH1KD tx 3.1%, DT40 TDP1 CPT -11.2% and DT40 TDP1 no CPT -18.6%.
